Reference: PubChem BioAssay
Calls of active or inactive are those of the source.

Columns and labels:
[1] = binders of probe aFSTL3 on microarray, primary screen, stem cell growth factor project, biochemical, small-molecule microarray, fluorescence 635/667 (AID 1064); settings: higher = more signal;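 further: measures binding of the biotinylated anti-FSTL3 antibody to printed compounds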
[2] = binders from COS7 lysate, DM2A8 probe, primary screen, torsin A project, cell lysate, small-molecule microarray, fluorescence 635/667 (AID 1065); settings: higher = more signal, COS7 lysate expressing mutant human TOR1A
[3] = binders of probe aFGF2 on microarray, primary screen, stem cell growth factor project, biochemical, small-molecule microarray, fluorescence 635/667 (AID 1067); settings: higher = more signal;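 further: measures binding of biotinylated aFGF2 protein to printed compounds on slides; z-score merges feature fluorescence and signal-to-noise across triplicate slides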
[4] = binders of probe aFGF10 on microarray, primary screen, stem cell growth factor project, biochemical, small-molecule microarray, fluorescence 635/667 (AID 1071); settings: higher = more signal;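 further: score merges 667 nm spot intensity and signal to noise from triplicate slides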
[5] = molecular target: Neurogenic locus notch homolog protein 2 (Homo sapiens) (UniProt Q04721); experiment: Notch2 binders on small-molecule microarrays, primary screen, biochemical, small-molecule microarray, 635 nm fluorescence, stem cell growth factors (AID 1073); settings: Notch2 binding, higher = more signal
Chain of Neurogenic locus notch homolog protein 2 (Homo sapiens) (Q04721 whole entry, looked up, canonical isoform): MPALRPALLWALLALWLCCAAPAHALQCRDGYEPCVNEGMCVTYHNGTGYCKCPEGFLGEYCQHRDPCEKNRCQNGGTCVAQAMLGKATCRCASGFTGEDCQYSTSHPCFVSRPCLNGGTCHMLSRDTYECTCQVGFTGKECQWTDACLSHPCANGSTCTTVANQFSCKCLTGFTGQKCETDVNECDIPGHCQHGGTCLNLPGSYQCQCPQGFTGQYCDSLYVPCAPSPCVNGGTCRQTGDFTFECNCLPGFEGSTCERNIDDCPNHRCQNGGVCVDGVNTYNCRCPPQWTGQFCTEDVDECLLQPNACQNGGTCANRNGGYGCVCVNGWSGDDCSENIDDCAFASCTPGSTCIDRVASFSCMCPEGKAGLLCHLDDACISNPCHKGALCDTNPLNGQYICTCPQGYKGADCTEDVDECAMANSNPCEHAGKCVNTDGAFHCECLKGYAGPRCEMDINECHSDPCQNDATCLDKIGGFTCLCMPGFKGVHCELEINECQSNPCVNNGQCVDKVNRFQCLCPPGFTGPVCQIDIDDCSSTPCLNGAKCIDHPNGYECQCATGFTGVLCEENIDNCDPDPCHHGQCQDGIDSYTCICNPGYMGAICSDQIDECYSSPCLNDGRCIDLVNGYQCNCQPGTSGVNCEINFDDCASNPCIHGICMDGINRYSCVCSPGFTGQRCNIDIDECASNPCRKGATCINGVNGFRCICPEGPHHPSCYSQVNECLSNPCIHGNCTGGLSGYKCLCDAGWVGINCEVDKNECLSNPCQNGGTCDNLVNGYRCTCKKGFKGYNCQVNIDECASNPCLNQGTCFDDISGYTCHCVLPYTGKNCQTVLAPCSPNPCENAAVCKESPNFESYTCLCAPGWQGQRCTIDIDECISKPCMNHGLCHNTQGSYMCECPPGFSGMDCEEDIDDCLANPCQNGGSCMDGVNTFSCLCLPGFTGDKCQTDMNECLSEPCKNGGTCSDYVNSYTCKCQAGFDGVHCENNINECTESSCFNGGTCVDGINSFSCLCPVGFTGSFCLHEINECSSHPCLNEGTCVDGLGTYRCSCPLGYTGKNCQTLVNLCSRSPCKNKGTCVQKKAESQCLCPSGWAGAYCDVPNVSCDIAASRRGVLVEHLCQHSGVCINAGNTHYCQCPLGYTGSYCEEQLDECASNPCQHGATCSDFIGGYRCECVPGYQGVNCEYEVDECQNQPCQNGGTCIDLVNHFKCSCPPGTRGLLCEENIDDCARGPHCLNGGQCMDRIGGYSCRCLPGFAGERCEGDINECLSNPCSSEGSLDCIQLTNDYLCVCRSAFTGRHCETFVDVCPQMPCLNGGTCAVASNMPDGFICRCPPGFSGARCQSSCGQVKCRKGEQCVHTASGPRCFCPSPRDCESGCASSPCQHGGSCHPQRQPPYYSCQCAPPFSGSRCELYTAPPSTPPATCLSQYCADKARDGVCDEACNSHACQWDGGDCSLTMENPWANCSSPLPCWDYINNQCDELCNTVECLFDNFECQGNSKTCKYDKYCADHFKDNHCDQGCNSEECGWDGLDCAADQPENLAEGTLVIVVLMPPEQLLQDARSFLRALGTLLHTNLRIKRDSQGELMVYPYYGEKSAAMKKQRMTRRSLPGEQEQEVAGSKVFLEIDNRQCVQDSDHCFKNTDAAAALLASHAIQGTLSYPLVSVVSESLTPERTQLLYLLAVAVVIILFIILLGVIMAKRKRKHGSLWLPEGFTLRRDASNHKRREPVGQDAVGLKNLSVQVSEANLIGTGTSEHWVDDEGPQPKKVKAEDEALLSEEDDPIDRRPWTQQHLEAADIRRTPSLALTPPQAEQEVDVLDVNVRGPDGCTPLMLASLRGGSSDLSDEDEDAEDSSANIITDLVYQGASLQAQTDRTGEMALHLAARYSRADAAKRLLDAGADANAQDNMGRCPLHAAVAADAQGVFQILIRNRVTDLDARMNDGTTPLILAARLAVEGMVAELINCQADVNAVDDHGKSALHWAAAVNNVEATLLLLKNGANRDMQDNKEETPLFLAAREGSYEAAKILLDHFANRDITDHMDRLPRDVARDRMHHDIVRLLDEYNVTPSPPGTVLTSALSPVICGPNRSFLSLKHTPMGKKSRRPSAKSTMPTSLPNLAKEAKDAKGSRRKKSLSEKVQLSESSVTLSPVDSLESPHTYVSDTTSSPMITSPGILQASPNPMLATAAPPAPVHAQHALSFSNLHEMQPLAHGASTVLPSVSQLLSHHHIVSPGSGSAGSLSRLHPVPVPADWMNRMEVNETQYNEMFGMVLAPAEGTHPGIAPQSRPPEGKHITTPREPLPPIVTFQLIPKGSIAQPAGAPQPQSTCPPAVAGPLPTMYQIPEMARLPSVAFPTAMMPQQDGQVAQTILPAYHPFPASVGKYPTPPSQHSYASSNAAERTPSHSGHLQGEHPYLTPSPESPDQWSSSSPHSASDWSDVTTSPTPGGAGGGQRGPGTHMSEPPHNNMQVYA

[6] = molecular target: Pro-neuregulin-1, membrane-bound isoform (Homo sapiens) (UniProt Q02297); experiment: NRG1 binders on small-molecule microarrays, primary screen, psychiatric disease protein project, biochemical, small-molecule microarray, fluorescence 635/667 (AID 1075); settings: NRG1 binding, 635 nm fluorescence, higher = more signal;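 further: score combines 667 nm spot fluorescence with signal to noise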
Chain of Pro-neuregulin-1, membrane-bound isoform (Homo sapiens) (Q02297 whole entry, looked up, the tested form may be a part, canonical isoform): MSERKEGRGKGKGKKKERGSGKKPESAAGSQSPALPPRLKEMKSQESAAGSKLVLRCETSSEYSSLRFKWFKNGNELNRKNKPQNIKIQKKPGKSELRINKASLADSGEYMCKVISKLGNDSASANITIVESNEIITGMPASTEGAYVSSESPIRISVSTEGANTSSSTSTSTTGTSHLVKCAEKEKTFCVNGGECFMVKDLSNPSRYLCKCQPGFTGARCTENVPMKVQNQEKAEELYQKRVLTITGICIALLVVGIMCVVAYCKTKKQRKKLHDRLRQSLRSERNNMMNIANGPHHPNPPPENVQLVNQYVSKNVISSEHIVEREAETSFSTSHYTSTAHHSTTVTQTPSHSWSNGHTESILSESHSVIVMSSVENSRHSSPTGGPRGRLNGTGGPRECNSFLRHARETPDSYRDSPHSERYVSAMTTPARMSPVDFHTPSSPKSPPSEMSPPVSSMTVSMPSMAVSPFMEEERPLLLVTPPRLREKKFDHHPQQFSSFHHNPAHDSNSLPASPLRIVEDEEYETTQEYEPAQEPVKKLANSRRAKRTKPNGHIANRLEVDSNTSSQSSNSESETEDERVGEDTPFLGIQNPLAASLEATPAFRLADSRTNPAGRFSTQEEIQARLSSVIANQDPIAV

[7] = test system: Neuregulin-1 EGF-like domain; experiment: binders of neuregulin-1 EGF-like domain, primary screen, biochemical, small-molecule microarray, 635 nm fluorescence (AID 1081); settings: small-molecule microarray binding, higher = more signal;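 further: binding of the protein to compounds printed on small-molecule microarray slides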
[8] = FRG1 promoter luciferase signal modulators, primary screen, FRG1 inhibition for FSHD, cell-based, C2C12 myotubes, firefly/Renilla luciferase, luminescence (AID 1084); settings: higher = more signal, called active from +8 up or from −8 down
[9] = binders of probe aFST on microarray, primary screen, stem cell growth factor project, biochemical, small-molecule microarray, fluorescence 635/667 (AID 1086); settings: higher = more signal;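 further: score merges 667 nm fluorescence with signal-to-noise of each printed compound spot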
[10] = binders of probe aHhip on microarray, primary screen, stem cell growth factor project, biochemical, small-molecule microarray, fluorescence 635/667 (AID 1087); settings: higher = more signal;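 further: score merges spot fluorescence at 667nm with spot signal to noise ratio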
[11] = test system: PRMT1 (protein arginine N-methyltransferase 1); experiment: PRMT1 binders on small-molecule microarrays, primary screen, biochemical, small-molecule microarray, 635 nm fluorescence (AID 1088); settings: small-molecule microarray binding, higher = more signal;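 further: binding of Prmt1 protein to compounds spotted on small-molecule microarray slides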
[12] = yeast growth modulation, basal conditions, primary screen, YJM789 clinical isolate, OD600, 24 h (AID 1089);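 further: growth of clinical yeast isolate S. cerevisiae YJM 789 seeded 1000 cells per well; test concentration not given here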; settings: S. cerevisiae YJM789 growth, higher = more signal, called active from +8 up or from −8 down
[13] = fission yeast growth modulation, primary screen, strain 972, OD600, 24 h, no modulator (AID 1090);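 further: basal condition with compound alone and no growth modifier present; test concentration not given here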; settings: S. pombe 972 growth, higher = more signal, called active from +8 up or from −8 down
[14] = S. cerevisiae growth modulation with rapamycin, primary screen, strain BY4716, OD600, 96 h (AID 1091); settings: higher = more signal, called active from +8 up or from −8 down; further: test concentration not given here
[15] = molecular target: Torsin-1A-interacting protein 2 (Homo sapiens) (UniProt Q8NFQ8); experiment: LULL1 binders on small-molecule microarray, primary screen, cell lysate, human LULL1 lysate, 635/667 nm fluorescence (AID 1092); settings: hLULL1 lysate binding, 635 nm fluorescence, higher = more signal;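 further: probe is lysate of COS7 cells overexpressing human LULL1; score merges per-feature 667 nm fluorescence with signal-to-noise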
Chain of Torsin-1A-interacting protein 2 (Homo sapiens) (Q8NFQ8 whole entry, looked up): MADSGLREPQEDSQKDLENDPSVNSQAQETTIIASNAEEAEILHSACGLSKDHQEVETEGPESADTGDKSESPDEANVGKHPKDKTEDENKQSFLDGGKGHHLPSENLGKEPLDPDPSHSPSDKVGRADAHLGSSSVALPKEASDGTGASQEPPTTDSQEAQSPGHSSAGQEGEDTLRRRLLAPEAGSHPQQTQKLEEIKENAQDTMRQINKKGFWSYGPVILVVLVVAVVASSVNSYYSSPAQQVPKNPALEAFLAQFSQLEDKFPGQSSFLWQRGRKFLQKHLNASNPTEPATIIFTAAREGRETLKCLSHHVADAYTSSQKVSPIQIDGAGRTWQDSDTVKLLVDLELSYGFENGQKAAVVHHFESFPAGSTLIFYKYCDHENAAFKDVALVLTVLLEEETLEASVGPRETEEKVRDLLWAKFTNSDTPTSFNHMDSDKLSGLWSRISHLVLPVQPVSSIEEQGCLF

[16] = E. coli growth modulation, two-sided OD650, primary screen, E. coli filamentation project, strain DRC41, 24 h (AID 1093); settings: OD650, 24 h, higher = more signal, called active from +8 up or from −8 down;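 further: MC1000 strain lacking acrAB efflux and sulA so SOS filamentation is blocked; test concentration not given here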
[17] = small-molecule microarray binders of probe aLefty2, primary screen, biochemical, biotinylated probe, 635/667 nm fluorescence (AID 1094); settings: higher = more signal;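 further: score merges spot fluorescence near 667 nm with spot signal-to-noise ratio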
[18] = test system: Noggin (protein binding on small-molecule microarray); experiment: Noggin binders on small-molecule microarray, primary screen, biochemical, 635/667 nm fluorescence (AID 1095); settings: 635 nm fluorescence, higher = more signal;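 further: score merges 667 nm feature fluorescence with signal to noise over triplicate slides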
[19] = molecular target: Neurogenic locus notch homolog protein 3 (Homo sapiens) (UniProt Q9UM47); experiment: NOTCH3 binders on small-molecule microarray, primary screen, biochemical, 635/667 nm fluorescence (AID 1096); settings: NOTCH3 binding, 635 nm fluorescence, higher = more signal
[20] = small-molecule microarray binders of probe aEGFR, primary screen, biochemical, biotinylated probe, 635/667 nm fluorescence (AID 1097); settings: higher = more signal;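 further: probe is a biotinylated anti-EGFR antibody binding compounds printed on slides; score combines fluorescence near 667 nm and signal to noise of each spot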

SMILES	composite z-score [1]	composite z-score [2]	composite z-score [3]	composite z-score [4]	composite z-score [5]	composite z-score [6]	composite z-score [7]	z-score [8]	composite z-score [9]	composite z-score [10]	composite z-score [11]	z-score [12]	z-score [13]	z-score [14]	composite z-score [15]	z-score [16]	composite z-score [17]	composite z-score [18]	composite z-score [19]	composite z-score [20]
O=C1C2=CC[C@H]3C(=O)N(Cc4ccccc4)C(=O)[C@H]3[C@H]2[C@H](O)[C@@H]2O[C@H]12	-0.291	-0.339	-0.132	0.011	0.0297	-0.0087	0.281	6.64 (inactive)	-0.351	0.176	0.0864	-0.733 (inactive)	-2.12 (inactive)	-0.213 (inactive)	-1.23	-0.559 (inactive)	-0.185	-0.0873	-0.95	-0.125
O=C1C[C@@H](O)[C@@H](O)[C@@H]2[C@@H]3C(=O)N(C4CCCCC4)C(=O)[C@@H]3CC[C@@H]12	-0.371	0.159	-0.0113	0.394	0.334	1.05	0.546	0.129 (inactive)	0.0535	-0.0237	0.607	0.93 (inactive)	-0.509 (inactive)	-0.149 (inactive)	0.905	0.536 (inactive)	-0.137	0.354	0.57	-0.0921
CC(CCC(=O)OC[C@H]1O[C@H](C#Cc2ccccc2)C=C[C@@H]1Oc1ccc(C)cc1)=NOC[C@@H](C)[C@H](OCc1ccccc1)C(C)C	-0.205	-0.0926	-0.121	-0.122	-0.67	-1.01	-1.05	-0.234 (inactive)	-0.114	-0.175	-0.694	-0.78 (inactive)	0.484 (inactive)	-0.468 (inactive)	-1.27	-0.346 (inactive)	-0.342	0.809	-1.27	-0.24
CO[C@H]1COC(=O)[C@H](C)COC(=O)[C@H](C)NC(=O)CC=C[C@H]1C	-0.874	1.28	-0.145	0.37	0.127	-0.575	0.887	-0.592 (inactive)	0.0261	0.124	1.34	-0.301 (inactive)	-0.296 (inactive)	-0.253 (inactive)	0.449	0.828 (inactive)	-0.166	1.29	0.696	-0.122
CCc1cc2c(nc1CC)CCN(CCC(C)=NO[C@@H]1O[C@H](COC(C)=O)[C@@H](OC(C)=O)[C@H](OC(C)=O)[C@H]1OC(C)=O)C2	-0.191	0.905	0.0333	0.928	0.839	0.408	0.996	1.05 (inactive)	0.365	-0.0994	1.55	-0.149 (inactive)	-0.35 (inactive)	0.143 (inactive)	0.809	-0.551 (inactive)	-0.0271	1.06	1.1	0.131
CC(C)=CCCC(C)=CCON=C1C[C@@H](O)[C@@H](O)[C@@H]2[C@@H]3C(=O)N(Cc4ccc5c(c4)OCO5)C(=O)[C@@H]3CC[C@@H]12	-0.316	-0.777	-0.241	0.31	0.397	0.364	0.974	0.397 (inactive)	0.396	-0.0618	1.54	0.0718 (inactive)	1.03 (inactive)	-0.864 (inactive)	2.06	0.813 (inactive)	0.0478	0.837	0.983	-0.0432
COc1ccc(COC(=O)NN=C2C[C@@H](O)[C@@H](O)[C@@H]3[C@@H]4C(=O)N(Cc5ccc6c(c5)OCO6)C(=O)[C@@H]4CC[C@H]23)cc1	1.62	-0.197	-0.0269	-0.0605	-0.546	-0.393	-0.282	1.02 (inactive)	0.648	0.0373	0.041	1.13 (inactive)	0.713 (inactive)	-0.369 (inactive)	0.259	0.434 (inactive)	0.475	-0.961	-0.523	-0.194
CCOC(=O)[C@H](Cc1ccccc1)NC(=O)CCC1CC(OC(=O)NCc2cccc3ccccc23)CC2(CCCC(COC(=O)NCCOc3ccccc3)O2)O1 (stereo not given in full)	-0.591	0.618	-0.105	0.133	0.863	0.972	0.898	0.688 (inactive)	0.214	0.204	1.57	-0.851 (inactive)	-0.421 (inactive)	-0.792 (inactive)	3.18	-0.325 (inactive)	-0.122	0.734	1.12	-0.0828
CC(C)CN1CCc2nc(-c3ccccc3)c3c(c2C1)CO[C@@H](C)C3	-0.277	0.306	-0.0291	0.923	1.31	0.43	0.846	0.955 (inactive)	0.147	-0.16	1.42	-0.319 (inactive)	0.218 (inactive)	-0.0674 (inactive)	1.71	0.801 (inactive)	-0.145	1.5	1.08	0.0914
CCOC(=O)[C@H](Cc1ccccc1)NC(=O)CCC1CC(OC(=O)NCc2cccc3ccccc23)CC2(CCCC(COC(=O)NCc3ccc4c(c3)OCO4)O2)O1 (stereo not given in full)	-0.341	-0.261	-0.0391	0.694	0.305	0.188	1.07	1.4 (inactive)	0.0918	-0.134	-0.0058	0.549 (inactive)	-0.02 (inactive)	0.743 (inactive)	1.8	0.951 (inactive)	-0.139	0.453	0.227	0.104
